Molecular target: Muscarinic acetylcholine receptor M5 (Homo sapiens) (UniProt P08912)
Assay: agonist curve shift by M5 PAMs – cell-based, calcium fluorescence, mechanism study (AID 651776)
Conditions: M5-expressing cells, stronger effect = higher value

Muscarinic acetylcholine receptor M5 (Homo sapiens), sequence (P08912 whole entry, looked up): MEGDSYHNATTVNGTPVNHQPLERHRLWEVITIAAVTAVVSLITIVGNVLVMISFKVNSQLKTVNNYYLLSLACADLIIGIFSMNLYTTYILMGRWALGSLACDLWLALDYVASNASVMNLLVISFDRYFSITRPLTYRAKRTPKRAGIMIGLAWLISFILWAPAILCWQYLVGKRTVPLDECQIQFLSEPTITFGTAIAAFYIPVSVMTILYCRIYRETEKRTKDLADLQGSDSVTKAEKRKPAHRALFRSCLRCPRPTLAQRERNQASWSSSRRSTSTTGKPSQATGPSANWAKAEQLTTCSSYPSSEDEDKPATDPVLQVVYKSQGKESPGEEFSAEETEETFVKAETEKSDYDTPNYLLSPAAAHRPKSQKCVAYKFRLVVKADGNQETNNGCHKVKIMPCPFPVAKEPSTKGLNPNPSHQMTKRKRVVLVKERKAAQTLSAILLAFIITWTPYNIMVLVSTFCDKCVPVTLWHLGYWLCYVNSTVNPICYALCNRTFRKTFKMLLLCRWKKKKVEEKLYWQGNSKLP

Work on O=C1C(=O)N(CCOc2ccccc2)c2ccc(OC(F)(F)F)cc21 yielded a fold shift of 19.2.

Reference: PubChem BioAssay AID651776 (Vanderbilt Specialized Chemistry Center, 2012)
